Calls of active or inactive are those of the source.
How the values were obtained:
[1] = test system: PRMT1 (protein arginine N-methyltransferase 1); assay: small molecules binding arginine methyltransferase PRMT1 – biochemical, small-molecule microarray, 635 nm fluorescence, primary screen (AID 1088); conditions: higher = more signal;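 also: binding of Prmt1 protein to compounds spotted on small-molecule microarray slides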
[2] = growth effects on S. cerevisiae YJM789 – YJM789 clinical isolate, OD600, 24 h, basal, primary screen (AID 1089); conditions: higher = more signal, called active from +8 up or from −8 down;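 also: growth of clinical yeast isolate S. cerevisiae YJM 789 seeded 1000 cells per well; test concentration not given here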
[3] = S. pombe growth modifiers, basal conditions – strain 972, OD600, 24 h, no modulator, primary screen (AID 1090);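 also: basal condition with compound alone and no growth modifier present; test concentration not given here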; conditions: S. pombe 972 growth, higher = more signal, called active from +8 up or from −8 down
[4] = budding yeast growth modifiers under rapamycin – strain BY4716, OD600, 96 h, primary screen (AID 1091); also: test concentration not given here; conditions: S. cerevisiae BY4716 + rapamycin, higher = more signal, called active from +8 up or from −8 down
[5] = biological target: Torsin-1A-interacting protein 2 (Homo sapiens) (UniProt Q8NFQ8); assay: small molecules binding lysate-expressed LULL1 – cell lysate, human LULL1 lysate, 635/667 nm fluorescence, primary screen (AID 1092); conditions: small-molecule microarray, hLULL1 lysate binding, 635 nm fluorescence; higher = more signal;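 also: probe is lysate of COS7 cells overexpressing human LULL1; score merges per-feature 667 nm fluorescence with signal-to-noise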
Torsin-1A-interacting protein 2 (Homo sapiens), sequence (Q8NFQ8 whole entry, looked up): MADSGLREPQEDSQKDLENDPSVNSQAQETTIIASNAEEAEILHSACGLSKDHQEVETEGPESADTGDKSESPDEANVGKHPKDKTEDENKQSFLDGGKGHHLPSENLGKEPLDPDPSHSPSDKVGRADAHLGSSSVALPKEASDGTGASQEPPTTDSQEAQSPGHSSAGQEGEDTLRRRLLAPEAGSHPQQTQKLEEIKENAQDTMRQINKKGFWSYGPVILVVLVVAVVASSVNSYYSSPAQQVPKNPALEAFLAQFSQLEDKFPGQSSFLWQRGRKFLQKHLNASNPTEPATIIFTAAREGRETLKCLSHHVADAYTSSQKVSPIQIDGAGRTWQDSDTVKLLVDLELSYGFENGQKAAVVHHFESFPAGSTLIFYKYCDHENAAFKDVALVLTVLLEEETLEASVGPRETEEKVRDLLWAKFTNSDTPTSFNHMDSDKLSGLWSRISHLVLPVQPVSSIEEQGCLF

[6] = optical density change of DRC41 E. coli – strain DRC41, OD650, 24 h, E. coli filamentation project, primary screen (AID 1093);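 also: MC1000 strain lacking acrAB efflux and sulA so SOS filamentation is blocked; test concentration not given here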; conditions: E. coli DRC41 growth, higher = more signal, called active from +8 up or from −8 down
[7] = probe aLefty2 binding to arrayed compounds – biochemical, biotinylated probe, 635/667 nm fluorescence, primary screen (AID 1094); conditions: small-molecule microarray, higher = more signal;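 also: score merges spot fluorescence near 667 nm with spot signal-to-noise ratio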
[8] = test system: Noggin (protein binding on small-molecule microarray); assay: small molecules binding Noggin protein – biochemical, 635/667 nm fluorescence, primary screen (AID 1095); conditions: 635 nm fluorescence, higher = more signal;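 also: score merges 667 nm feature fluorescence with signal to noise over triplicate slides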
[9] = biological target: Neurogenic locus notch homolog protein 3 (Homo sapiens) (UniProt Q9UM47); assay: small molecules binding NOTCH3 protein – biochemical, 635/667 nm fluorescence, primary screen (AID 1096); conditions: small-molecule microarray, 635 nm fluorescence, higher = more signal
Neurogenic locus notch homolog protein 3 (Homo sapiens), sequence (Q9UM47 whole entry, looked up): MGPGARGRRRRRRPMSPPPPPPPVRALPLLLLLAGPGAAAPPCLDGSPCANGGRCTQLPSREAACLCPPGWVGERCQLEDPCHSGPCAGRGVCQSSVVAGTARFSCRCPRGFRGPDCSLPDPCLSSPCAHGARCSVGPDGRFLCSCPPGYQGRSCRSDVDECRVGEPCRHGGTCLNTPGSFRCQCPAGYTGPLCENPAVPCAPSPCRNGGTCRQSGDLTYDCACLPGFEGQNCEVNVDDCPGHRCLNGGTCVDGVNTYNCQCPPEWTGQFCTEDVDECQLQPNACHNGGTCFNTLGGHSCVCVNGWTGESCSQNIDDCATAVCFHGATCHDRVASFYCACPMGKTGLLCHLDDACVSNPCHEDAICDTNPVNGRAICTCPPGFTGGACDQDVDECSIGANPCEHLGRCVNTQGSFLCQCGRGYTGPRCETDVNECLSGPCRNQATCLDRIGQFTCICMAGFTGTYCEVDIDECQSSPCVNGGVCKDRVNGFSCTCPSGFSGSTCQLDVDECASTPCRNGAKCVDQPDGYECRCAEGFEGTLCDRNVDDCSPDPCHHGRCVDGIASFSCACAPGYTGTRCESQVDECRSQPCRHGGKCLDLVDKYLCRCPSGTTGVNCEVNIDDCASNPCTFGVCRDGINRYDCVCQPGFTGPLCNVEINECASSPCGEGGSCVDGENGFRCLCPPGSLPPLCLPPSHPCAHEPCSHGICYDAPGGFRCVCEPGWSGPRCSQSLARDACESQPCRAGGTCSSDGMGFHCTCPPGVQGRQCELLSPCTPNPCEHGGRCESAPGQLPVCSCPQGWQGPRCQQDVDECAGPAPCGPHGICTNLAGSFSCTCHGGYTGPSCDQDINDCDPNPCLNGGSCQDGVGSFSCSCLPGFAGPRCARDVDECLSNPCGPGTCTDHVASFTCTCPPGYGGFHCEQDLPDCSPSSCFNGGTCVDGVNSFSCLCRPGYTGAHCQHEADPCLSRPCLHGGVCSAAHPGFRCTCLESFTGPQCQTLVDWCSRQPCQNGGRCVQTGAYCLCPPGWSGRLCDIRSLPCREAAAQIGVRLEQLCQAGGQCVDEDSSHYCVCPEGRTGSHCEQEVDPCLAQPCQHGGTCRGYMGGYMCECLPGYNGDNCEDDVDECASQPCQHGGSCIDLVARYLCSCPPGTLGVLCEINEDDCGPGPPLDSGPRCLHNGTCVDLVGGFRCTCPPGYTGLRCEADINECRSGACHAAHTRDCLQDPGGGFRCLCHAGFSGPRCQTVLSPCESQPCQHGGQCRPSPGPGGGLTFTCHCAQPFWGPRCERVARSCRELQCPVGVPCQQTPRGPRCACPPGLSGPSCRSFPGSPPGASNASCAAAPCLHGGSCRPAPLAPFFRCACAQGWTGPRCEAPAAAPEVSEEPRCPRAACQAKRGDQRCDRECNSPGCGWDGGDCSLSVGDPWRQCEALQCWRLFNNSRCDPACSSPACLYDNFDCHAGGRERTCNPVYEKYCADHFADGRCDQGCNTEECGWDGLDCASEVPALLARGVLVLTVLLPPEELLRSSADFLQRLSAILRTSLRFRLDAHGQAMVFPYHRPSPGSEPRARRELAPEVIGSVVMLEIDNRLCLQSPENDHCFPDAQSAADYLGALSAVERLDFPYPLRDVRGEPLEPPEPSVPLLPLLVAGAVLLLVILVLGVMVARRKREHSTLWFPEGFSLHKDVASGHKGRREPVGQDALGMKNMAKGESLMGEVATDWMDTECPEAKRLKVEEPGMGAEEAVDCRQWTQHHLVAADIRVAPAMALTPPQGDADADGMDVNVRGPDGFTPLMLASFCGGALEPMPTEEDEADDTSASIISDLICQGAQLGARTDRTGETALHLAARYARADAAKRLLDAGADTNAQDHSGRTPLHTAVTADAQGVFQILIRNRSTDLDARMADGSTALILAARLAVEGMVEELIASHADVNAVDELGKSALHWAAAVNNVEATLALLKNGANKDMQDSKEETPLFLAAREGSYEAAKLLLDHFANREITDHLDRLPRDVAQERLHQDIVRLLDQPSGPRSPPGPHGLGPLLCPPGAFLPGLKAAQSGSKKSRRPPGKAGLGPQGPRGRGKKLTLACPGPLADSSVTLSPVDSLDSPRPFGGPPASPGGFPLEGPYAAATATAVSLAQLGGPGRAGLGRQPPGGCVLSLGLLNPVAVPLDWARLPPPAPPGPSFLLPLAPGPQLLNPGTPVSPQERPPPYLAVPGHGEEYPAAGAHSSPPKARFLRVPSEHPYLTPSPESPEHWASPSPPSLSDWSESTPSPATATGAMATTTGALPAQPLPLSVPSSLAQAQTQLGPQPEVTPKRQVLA

[10] = probe aEGFR binding to arrayed compounds – biochemical, biotinylated probe, 635/667 nm fluorescence, primary screen (AID 1097); conditions: small-molecule microarray, higher = more signal;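 also: probe is a biotinylated anti-EGFR antibody binding compounds printed on slides; score combines fluorescence near 667 nm and signal to noise of each spot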

Row | SMILES | composite z-score [1] | z-score [2] | z-score [3] | z-score [4] | composite z-score [5] | z-score [6] | composite z-score [7] | composite z-score [8] | composite z-score [9] | composite z-score [10]
1 | CCCC[C@@H]1C[C@H]1[C@@H](NS(=O)(=O)c1cccc2cccnc12)c1ccc(-c2ccccc2)cc1 | -1.42 | 0.0994 (inactive) | 1.16 (inactive) | 0.676 (inactive) | 1.26 | -0.781 (inactive) | 0.0141 | -0.696 | 0.32 | -0.0728
2 | C[C@@H](c1ccccc1)N1C(=O)[C@H]2[C@H]3[C@H](O)C=CC(=O)[C@@H]3CC[C@H]2C1=O | 0.595 | -0.432 (inactive) | -0.271 (inactive) | -0.402 (inactive) | -0.309 | 0.372 (inactive) | -0.252 | 0.421 | 0.698 | -0.0649
3 | O=C1NC(=O)C2C1C=CC(C(O)Cc1ccccc1)N2Nc1ccccn1 (stereo not given) | 0.185 | -0.47 (inactive) | 1.21 (inactive) | -1.22 (inactive) | 2.31 | 0.297 (inactive) | 0.101 | 0.0356 | 0.504 | 0.0026
4 | CC(C)NC(=O)[C@@]1(C)c2ccccc2C(=O)N(Cc2cc(F)cc(C(F)(F)F)c2)[C@H]1c1ccc(CO)cc1 | 0.86 | -0.0639 (inactive) | 0.102 (inactive) | -0.623 (inactive) | 1.76 | 0.341 (inactive) | 0.119 | 0.371 | 0.364 | 0.034
5 | N#Cc1ccc(NN2C(C(O)c3cc(C(F)(F)F)cc(C(F)(F)F)c3)C=CC3C(=O)N(c4ccccc4)C(=O)C32)cc1 (stereo not given) | 1.34 | 0.628 (inactive) | 0.817 (inactive) | 4.19 (inactive) | 3.45 | -1.55 (inactive) | 0.135 | 0.0695 | 1.05 | 0.0731

Source: PubChem BioAssay
